Our source for the relative growth values is published antibiotic growth screens (doi:10.1016/j.cell.2020.01.021).

The full ranking holds about 2,300 compounds; the median of “relative growth” is about 1, and the lowest 2% start at about 0.046. Only a sample is shown.

For the experiment, the system named is E. coli BW25113. Briefly: relative growth (fraction of control); higher = less inhibition. The following applies: 50 µM.
`CC12CCC3C(=CCc4cc(O)ccc43)C1CCC2=O` (stereo unspecified) displayed a relative growth of 0.988. In the case of `CCC1OC(=O)C(C)C(OC2CC(C)(OC)C(O)C(C)O2)C(C)C(OC2OC(C)CC(N(C)C)C2O)C(C)(O)CC(C)C(=O)C(C)C(O)C1(C)O.CCCCCCCCCCCCCCCCCC(=O)O` (stereo unspecified) it was 0.665; in that of `NCCCC(N)C(=O)O.NCCCC(N)C(=O)O.O=C(O)CCC(=O)C(=O)O`, 1.09. In the case of `C=CC1CN2CCC1CC2C(O)c1ccnc2ccc(OC)cc12` (stereo unspecified) it was 1.02; in that of `Cc1ccsc1C=CC1=NCCCN1C.O=C(O)CC(O)(CC(=O)O)C(=O)O`, 0.986. In the case of `CN(C)C1C(O)=C(C(N)=O)C(=O)C2(O)C(O)=C3C(=O)c4c(O)cccc4C(C)(O)C3CC12.Cl` (stereo unspecified) it was 0.0522; in that of `CN1CCN(C2=Nc3ccccc3Oc3ccc(Cl)cc32)CC1.O=C(O)CCC(=O)O`, 1.08.

Turning to `C#CCCCCCCCCCCCC(O)CC(O)COC(C)=O.C=CCCCCCCCCCCCC(O)CC(O)COC(C)=O` (stereo unspecified), the relative growth was determined as 1.03. In the case of `CCN(CC)CCOCCOC(=O)C1(c2ccccc2)CCCC1.O=C(O)CC(O)(CC(=O)O)C(=O)O` it was 1.08. In the case of `CN(C)CCC(c1ccc(Cl)cc1)c1ccccn1.O=C(O)C=CC(=O)O` (stereo unspecified) it was 0.967; in that of `CCCCCCc1ccc(O)cc1O.Nc1c2ccccc2nc2ccccc12`, 0.591; in that of `Cl.N[C@H](Cc1ccccc1)C(=O)O`, 1.

For `O=C(O)C(O)C(O)C(=O)O.OCc1cccnc1` (stereo unspecified), the relative growth came to 1.06. As to `CNCC(O)C(O)C(O)C(O)CO.Cc1c(Nc2ncccc2C(=O)O)cccc1C(F)(F)F`, the relative growth is 1.04. In the case of `CCCCCNC(=N)NN=Cc1c[nH]c2ccc(OC)cc12.O=C(O)C=CC(=O)O` it was 0.879. In the case of `CCN(CC)CCOCCOC(=O)C(CC)(CC)c1ccccc1.O=C(O)CC(O)(CC(=O)O)C(=O)O` it was 1.1; in that of `CN1CCCN=C1C=Cc1cccs1.O=C(O)c1cc2ccccc2c(Cc2c(O)c(C(=O)O)cc3ccccc23)c1O`, 1.13; in that of `CCC1OC(=O)CC(O)C(C)C(OC2OC(C)C(OC3CC(C)(O)C(O)C(C)O3)C(N(C)C)C2O)C(CC=O)CC(C)C(=O)C=CC(C)=CC1COC1OC(C)C(O)C(OC)C1OC.O=C(O)C(O)C(O)C(=O)O` (stereo unspecified), 1.09. In the case of `CC(=O)OC1CC2(C)C(CC(O)C3C4(C)CCC(O)C(C)C4CCC32C)C1=C(CCC=C(C)C)C(=O)O` (stereo unspecified), the relative growth is 1.12. In the case of `NNC(=O)c1ccncc1.Nc1ccc(C(=O)O)c(O)c1` it was 0.943; in that of `O=C(O)CCC(=O)O.O=C(OC1CN2CCC1CC2)N1CCc2ccccc2C1c1ccccc1` (stereo unspecified), 1.02; in that of `CCC(=O)OC1C(OC2C(C)C(OC3CC(C)(OC)C(O)C(C)O3)C(C)C(=O)OC(CC)C(C)(O)C(O)C(C)C(=O)C(C)CC2(C)O)OC(C)CC1N(C)C.CCCCCCCCCCCCOS(=O)(=O)O` (stereo unspecified), 0.953. In the case of `Oc1ccc(Cl)c2cccnc12` it was 0.421; in that of `CN1CCc2nc(C(=O)NC3CC(C(=O)N(C)C)CCC3NC(=O)C(=O)Nc3ccc(Cl)cn3)sc2C1.Cc1ccc(S(=O)(=O)O)cc1.O` (stereo unspecified), 1.01.

Compound `CC(=O)c1ccc2c(c1)N(CCCN1CCN(CCO)CC1)c1ccccc1S2.O=C(O)C=CC(=O)O` showed a relative growth of 1.17.

Turning to `CC(=O)OCC(=O)C1(O)C(C)CC2C3CCC4=CC(=O)C=CC4(C)C3(F)C(O)CC21C` (stereo unspecified), the relative growth was 0.913. The compound `OCC(O)C(O)C(OC1OC(CO)C(O)C(O)C1O)C(O)CO` (stereo unspecified) showed a relative growth of 0.991. In the case of `CC1CC2C3CCC4=CC(=O)C=CC4(C)C3(F)C(O)CC2(C)C1(O)C(=O)COP(=O)([O-])[O-].[Na+].[Na+]` (stereo unspecified) it was 1.1; in that of `CN1C(C)(C)CCCC1(C)C.O=C(O)C(O)C(O)C(=O)O`, 0.993.

In turn, `CN(C)CCN(Cc1ccccc1)c1ccccn1.O=C(O)CC(O)(CC(=O)O)C(=O)O` returned a relative growth of 0.763. On to `CCC(=C(c1ccccc1)c1ccc(OCCN(C)C)cc1)c1ccccc1.O=C(O)CC(O)(CC(=O)O)C(=O)O`, for which the relative growth was 0.642.
